# Sa helicase inh – inhibitors of S. aureus replicative helicase, primary screen, biochemical, fluorescence unwinding readout | 0.05% of 120,000 active | inhibition, % (concentration not given with the values) | purified S. aureus helicase, fluorescence unwinding assay; in the data active means inhibition above about 25%, passing the limit was not always enough
# Sa growth 42C – S. aureus growth inhibition at 42 and 30 °C, primary screen, LtaS inhibitor project, RN4220, two temperatures. OD600, 20 h, 42 °C; active compounds read low. relative growth, % (concentration not given with the values). 0.53% of 170,000 active. AID 720641, 2013;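 active means relative growth at most 50% at the other temperature and 20+ points below 30 °C, or under 10% at both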
# A number is an active result; – = inactive; · = no result shown. The sample as a whole holds a higher share of hits than the screen did.
SMILES,Sa helicase inh,Sa growth 42C
CCN1CCCC1CNC(=O)c1ccc(-n2c(-c3ccccc3)cc3c2CCCC3)cc1 (stereo unspecified),–,–
O=C1C2SCCN2C(=S)N1c1cccc(C(F)(F)F)c1 (stereo unspecified),·,45.8
COc1cc2nc(Nc3ccc(C)c(C)c3)nc(N)c2cc1OC,·,–
CO[C@@H]1[C@@H](OC(N)=O)[C@@H](O)[C@H](Oc2ccc3c(O)c(NC(=O)c4ccc(O)c(CC=C(C)C)c4)c(=O)oc3c2C)OC1(C)C,·,-0.8
Cc1ccc(OCc2nc(-c3ccc(C(=O)N4CCc5ccccc54)cc3)oc2C)cc1,–,–
Cc1occc1-c1nnc(SCC(=O)N(C)C2CCCc3ccccc32)n1C (stereo unspecified),–,–
Cc1cc(C(=O)CN2C(=O)CNC2=O)c(C)n1-c1ccccc1,–,–
CC(C)C(=O)Nc1c(C(=O)c2ccc(Br)cc2)oc2ccccc12,–,–
CN(C)[C@@H]1C(=O)C(C(=O)NCN2CCCC2)=C(O)[C@@]2(O)C(=O)C3=C(O)c4c(O)cccc4[C@@](C)(O)C3CC12 (stereo partly specified),·,–
CCn1cc(C(=O)O)c(=O)c2cc3c(cc21)OCO3,·,–
N#CC(C#N)=NNc1ccc2c(c1)OCCO2,–,-0.1
CCCNC(=O)c1c(OC)cccc1OC,–,–
CN(C)Cc1ccc2ccc3cccc4ccc1c2c34,50,–
CCCCC(=O)Nc1nnc(-c2ccc(Cl)s2)o1,–,8.8
C=C1c2c(Cl)ccc(O)c2C(O)=C2C(=O)[C@]3(O)C(O)=C(C(N)=O)C(=O)[C@@H](N(C)C)[C@@H]3[C@@H](O)[C@H]12,·,-0.9
Cc1ccc(C(=O)N=c2c(=O)nc(C)n(-c3ccccc3)n2C)cc1,–,–
Nc1nonc1-c1ccc(Cl)cc1,·,–
N#Cc1ccc(NC(=O)C2CCC2)cc1,·,–
COc1cccc(C(CC(=O)c2ccc(Cl)cc2)C(C#N)C#N)c1 (stereo unspecified),–,–
CNC(=O)NC(=O)CSc1nnc(SCC(=O)NC(=O)NC)s1,–,–
Cc1ccc2oc(=O)c3cc(C(=O)NCCCN4CCN(C)CC4)sc3c2c1,–,–
O=c1cc(O)sc2ccccc12,–,–
NC(=O)N/N=C/c1ccc(-c2ccc(Cl)cc2)o1,–,–
Oc1c(Cl)cc(Cl)cc1C(O)(C(F)(F)F)C(F)(F)F,–,7.3
CCn1c(=O)c2ccccc2n(CC(=O)Nc2ccc3c(c2)OCO3)c1=O,–,–
SMILES,Sa helicase inh,Sa growth 42C
O=C(CNc1ccccc1C(=O)NCc1ccco1)Nc1ccccc1Cl,–,–
Cn1c(C2CC(=O)N(c3cccc4ccccc34)C2)nc2ccccc21 (stereo unspecified),–,0.4
CC(Oc1ccc(-c2nnco2)cc1)C(=O)NC1(C#N)CCCCC1 (stereo unspecified),–,–
CCN(c1ccc2oc3ccccc3c2c1)S(=O)(=O)c1ccc(C#N)cc1,–,45.5
COC(=O)c1cc2sccc2n1Cc1nc(-c2ccccc2F)oc1C,–,–
CCN(c1ccccc1)S(=O)(=O)c1ccc(Cl)cc1,–,–
Cc1ccc(-c2nc(I)ccc2O)cc1,–,9.1
N#C/C(C(=S)NCc1ccccc1)=C1/NN=C2CCCCCN21,–,–
N#C/C(=N/Nc1ccc2c(c1)OCO2)C(=O)N1CCCC1,–,–
O=S(=O)(c1cccs1)c1cccs1,·,–
CCc1ccc(-n2c(=O)oc3ccc(Cl)cc3c2=O)cc1,–,–
CCCC(C(=O)O)N1Cc2ccccc2C1=O (stereo unspecified),–,–
O=C1CSC(=S)N1c1cccc(C(F)(F)F)c1,–,·
CC(=O)Oc1ccc(C)cc1-n1nc2ccccc2n1,–,45.9
COC(=O)CN1C=C(C(=O)OC)C(c2cccc(Cl)c2)C(C(=O)OC)=C1,–,–
N#Cc1nccnc1S(=O)(=O)c1cccs1,·,-0.7
COc1cc(C(=O)N=C2C(C)=CC(=O)C=C2C)cc(OC)c1OC,–,-0.6
CCn1nccc1NC(=O)COc1ccccc1OC,–,–
Oc1cc2c(cc1C(Nc1ccccn1)c1ccc3c(c1)OCO3)OCO2 (stereo unspecified),–,0.6
CCn1nc(C(=O)O)c(=O)c2cc3c(cc21)OCO3,·,0.5
CC(=O)NC1=CC(=O)c2nonc2C1=O,–,-0.7
CCN(CC)S(=O)(=O)c1ccc(Cl)c(C(=O)Oc2ccc(C)cc2-n2nc3ccccc3n2)c1,–,–
Cc1cc(O)ccc1Sc1ccc(O)cc1C,–,30
Cc1onc(-c2c(Cl)cccc2Cl)c1C(=O)N[C@@H]1C(=O)N2[C@@H]1SC(C)(C)[C@@H]2C(=O)O,·,-0.4
CC1CN(Cc2csc(Nc3ccccc3)n2)CC(C)O1 (stereo unspecified),–,0.7
SMILES,Sa helicase inh,Sa growth 42C
CCN1C(=O)/C(=N/n2cnnc2)c2ccccc21,–,–
CCCNc1ccccc1N,–,6.7
CN(C)c1ccc(NC(=O)c2cc(-c3ccccc3)nc3ccccc23)cc1,–,·
COc1ccc(CNC(=O)c2nc3ncccn3n2)cc1,–,–
Cc1nn(CC(C)C)c2sc(C(=O)O)cc12,–,–
NC(=O)c1cc2c(ccc3ccccc32)o1,–,–
O=C(CCCc1c[nH]c2ccccc12)Nc1nnc(-c2ccc(Cl)cc2)o1,–,–
COc1ccc(CC(=O)N2c3ccccc3Sc3ccccc32)cc1OC,–,–
CCOC(=O)c1c(NC(=O)C(C)OC(=O)c2ccc(-n3cnnn3)cc2)sc2c1CCCC2 (stereo unspecified),–,–
Oc1c(Cl)cc(Cl)cc1Sc1cc(Cl)cc(Cl)c1O,·,-0.6
CC(C)(C)c1cc(C(C)(C)C)n(-c2ccc(Br)cc2)n1,–,–
Cc1ccccc1NC(=S)N(CCCN1CCCC1)Cc1cccn1Cc1ccc(Cl)cc1,–,–
O=C1/C(=C/c2cccnc2)CCCC/C1=C\c1cccnc1,–,·
Cc1c(-c2ccccc2)cc2ccccn12,–,4.3
CCC(C(=O)Nc1cccc(OC)c1)n1c(SCc2ccc(C)cc2)nc2cccnc21 (stereo unspecified),–,–
COC(=O)c1cn(-c2ccccc2)nc1-c1cccs1,–,18.4
Cc1cc(=O)n(C)c(=O)n1CCCCO,–,–
CCCCNc1ccc(C(F)(F)F)cc1N,–,–
O=c1[nH]c2ccc(S(=O)(=O)N(CCc3ccccc3)Cc3ccccc3)cc2[nH]c1=O,–,–
N#CC(C#N)=CNc1ccc(Oc2cccnc2)nc1,–,–
COc1ccc(NC(=O)c2sc(=S)n3c2[nH]c(=O)c2ccccc23)cc1,–,–
O=C(NCc1ccco1)c1ccccc1NC(=O)C1CCCCC1,–,–
CC(C)(Oc1ccc(Cl)cc1)C(=O)Nc1nccs1,–,–
CCOc1cc(/C=N/NC(=O)c2nnn(-c3nonc3N)c2C)ccc1OC(=O)N1CCOCC1,–,–
CNc1ccc2cccc(O)c2n1,–,0.4
SMILES,Sa helicase inh,Sa growth 42C
CCOC(=O)c1sc(SC#N)c(-c2ccccc2)c1N,–,1.1
Cc1onc(-c2ccccc2)c1C(=O)NC1C(=O)N2[C@@H]1SC(C)(C)[C@@H]2C(=O)O (stereo partly specified),·,-0.9
O=c1oc2ccccc2c(O)c1C=Nc1ccccc1,–,–
O=c1[nH]sc2ccccc12,–,-1.8
C=C1c2cccc(O)c2C(O)=C2C(=O)[C@]3(O)C(O)=C(C(N)=O)C(=O)[C@@H](N(C)C)[C@@H]3[C@@H](O)[C@H]12,·,0.1
CN(CC#N)c1ccc(C2OCC3(CCC4(COC(c5ccc(N(C)CC#N)cc5)OC4)C3=O)CO2)cc1 (stereo unspecified),–,–
